Hit rate of the full screen: of about 7,400 compounds, about 4,100 (55%) were called active.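 Rule for the calls: active = inhibition of yeast growth at or above a set limit in either of two repeat tests at 20 µM; inactive = the rest.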 The set was probably picked from earlier hits. The list is a sample of the results.
Assay: growth inhibitors of tim10-1 mutant yeast, confirmation, single concentration, luminescence, S. cerevisiae (AID 463213);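 note: tim10-1 mutant grown at permissive 25 °C to find synthetic lethal compounds; 0% = DMSO yeast wells and 100% = medium wells without yeast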
Details: S. cerevisiae tim10-1 ts strain growth, BacTiter-Glo, 24 h; at 20 µM; active compounds read high

inhibition, inactive:
COc1ccc(N2C(=O)CC(Sc3n[nH]c(-c4ccc(C)cc4)n3)C2=O)cc1 (stereo not given) 24.7%
CCCc1nc2c(c(=O)c3ccccc3n2C)c(=O)n1C1CCCCCC1 28.5%
Cc1ccc(C(=O)CCC(=O)N(C)CC(=O)Nc2c(Cl)cccc2Cl)cc1 -3%
O=[N+]([O-])c1ccc(N/N=C/c2ccccc2)cc1 27%
C#CCN1C(=O)C(O)(CC(=O)c2cc(OC)ccc2OC)c2ccccc21 (stereo not given) 30.6%
Oc1c(C(c2ccccn2)N2CCOCC2)ccc2cccnc12 (stereo not given) 16.2%
O=C(c1cccs1)N(C(=O)c1cccs1)c1ccccn1 20.9%
Nc1ccc(-c2nnc(-c3ccc(-c4ccccc4)cc3)o2)cc1 25.1%
Cc1ccc(-c2csc(NC(=O)C3=COCCO3)n2)cc1C 18.2%
COc1ccc2nc(NC(=O)[C@@H]3CCCN3C(=O)c3cccs3)sc2c1 19.9%
CCOC(=O)N1CCN(C(=O)c2cc3c(-c4ccc(Cl)cc4)nn(C)c3s2)CC1 22.4%
COc1cccc(C(=O)Nc2cc3c(cc2Br)OCCCO3)c1 9.95%
COc1ccccc1N1CCN(C(=O)c2cc(=O)c3cc(C)cc(C)c3o2)CC1 24.9%
COc1ccc(C(=O)NC(=S)NNC(=O)c2c(-c3ccccc3)noc2C)cc1 18.1%
O=C(NCCN1C(=O)S/C(=C\c2cccnc2)C1=O)c1cccc(OC(F)F)c1 27.6%
COc1ccc(/C=C2/SC(=O)N(CCCCCC(=O)Nc3ccccc3C(=O)O)C2=S)cc1 4.8%
O=[N+]([O-])c1ccc(N2CCN(c3ccc(O)cc3)CC2)c(Cl)c1 30.2%
CC(C)c1nccn1S(=O)(=O)c1cc([N+](=O)[O-])ccc1Cl 28.7%
CCOc1ccccc1N1CCN(C(=O)c2ccc3[nH]c(C)c(C)c3c2)CC1 16.4%
CCCCCCCCCCCCCCCC(=O)OC/C=C(C)/C=C/C=C(C)/C=C/C1=C(C)CCCC1(C)C 17.2%
CC1=CC(C)(C)Nc2ccc(OC(=O)CN3C(=O)C4CCCCC4C3=O)cc21 (stereo not given) 22.8%
CN1c2ccccc2-c2nc3ccccc3n2C1c1ccco1 (stereo not given) 19.8%
C/C(=N\Nc1nc(Nc2ccccc2)nc(N2CCOCC2)n1)c1cccs1 24.8%
CN=c1scc(-c2cc(OC)ccc2OC)n1/N=C/c1c(C)[nH]c2ccccc12 19.1%
COc1ccc2c(c1)c(C(=O)N/N=C/c1cccs1)c(C)n2C 28.8%
Cc1ccccc1CC1(CO)CCCN(C(=O)c2cc(-c3ccccc3)no2)C1 (stereo not given) 21.1%

inhibition, active:
FC(F)(F)Oc1ccc(NC(=S)NCc2ccccc2)cc1 47%
O=C1CSC(=S)N1c1ccc(Cl)c(Cl)c1 34.4%
CC(=NCc1ccc2c(c1)OCO2)C1=C(O)c2ccccc2C1=O 40.3%
O=S(=O)(Nc1cccc(Oc2ccc(Cl)cc2)n1)c1ccc(F)cc1 45%
CC1(C)CCSC(/C=C/c2ccccc2)=N1 49.4%
Cc1ccccc1NCC(=O)N/N=C\c1ccc([N+](=O)[O-])s1 44.2%
O=C(NC(Nc1nc2ccc([N+](=O)[O-])cc2s1)(C(F)(F)F)C(F)(F)F)c1ccccc1 86.6%
Cc1[nH]n(-c2ccc([N+](=O)[O-])cc2)c(=O)c1C=NCCN1CCN(C(=O)c2ccccc2F)CC1 40.4%
c1ccc(-c2nc(NCc3ccco3)c3ccccc3n2)cc1 42%
COc1ccc(NCc2nnc(SCc3ccccc3)n2-c2ccc(OC)cc2)cc1 38.9%
N/C(Cc1ccc([N+](=O)[O-])cc1)=N\OC(=O)C1CCCCC1 79.8%
Oc1c(Cl)cc(Cl)c(Cl)c1Cc1c(O)c(Cl)cc(Cl)c1Cl 88.7%
O=S(=O)(Nc1ccc(O)c2ccccc12)c1ccc(OC(F)(F)F)cc1 32.2%
CNC(=O)/C(C#N)=C/c1c(F)cccc1Cl 50.1%
O=C1Oc2ccccc2C(=O)/C1=C/c1ccccc1O 55.9%
O=[N+]([O-])c1ccc(N/N=C2/CCCCC2c2ccccn2)c([N+](=O)[O-])c1 (stereo not given) 38.6%
Cc1cc(C)nc(S/C=C/C(=O)c2ccccc2)n1 71%
CC1CCCC(C)N1C(=O)CN1CCN(c2nc(-c3ccc(F)cc3)cs2)CC1 (stereo not given) 37.2%
O=C1C=CC(=O)N1c1ccc(N2CCCCC2)cc1 92.6%
CC1=C/C(=N\OS(=O)(=O)c2ccccc2)C=CC1=O 60.8%
CSC1=N/C(=C\C=C\c2cccs2)C(=O)S1 51.9%
ONC(=Nc1ccc(Cl)cc1)c1ccccc1Cl 31.5%
Cc1nonc1C1CCCN1C(=O)c1cc(COc2cccc(C(F)(F)F)c2)on1 (stereo not given) 41.6%
O=[N+]([O-])c1c(NCCO)cc(Sc2nc3ccccc3s2)c2nonc12 19%
CCOC(=O)c1c(-c2ccccc2)oc2cc(Br)c(O)cc12 39.4%
O=C1c2cccc3c([N+](=O)[O-])ccc(c23)C(=O)N1CC1CCCO1 (stereo not given) 46.5%
Fc1cccc(Cl)c1CSc1ccc(-c2ccco2)nn1 39.5%
Cc1ccccc1Nc1nnc(SCC(=O)c2cc3ccccc3o2)s1 33.8%
COc1ccc(-n2cc(-c3ccccc3)c3c(=S)nc[nH]c32)cc1 34.4%
O=C(N/N=C\c1cccc(Br)c1)c1ccccc1-n1cccc1 51.5%
Cc1cc(N=Nc2ccc3ccccc3c2)ccc1O 36.4%
O=C(/C=C/c1ccc(Cl)c([N+](=O)[O-])c1)c1ccc(O)cc1 48.3%
C=CS(=O)c1sc(Cl)c(N2CCOCC2)c1[N+](=O)[O-] (stereo not given) 83.8%
COc1ccc(C(=O)Nc2ccccc2C(=O)N/N=C/c2ccc(O)c(OC)c2)cc1 91.6%

Source: PubChem BioAssay AID463213 (Sanford-Burnham Center for Chemical Genomics, 2010)
